Laboratory results: PubChem BioAssay (EPA / NIEHS)
Where “and” joins values, the source holds several entries; their conditions need not be identical. Equal values may be shown once. Where a structure was tested more than once in an assay, its records may differ in their call. Calls of active or inactive are those of the source. Rule for the calls: active = hit-call score of the fitted dose curve at least 0.9, where 1 is the maximum; inactive = score below 0.9.

Tests used:
[1] = read-out: Urokinase-type plasminogen activator receptor (uPAR), PLAUR (gene 5329); test: BSK_4H_uPAR: BioMAP Diversity Plus: 4H Assay for Urokinase-type plasminogen activator receptor (uPAR) Biomarker Activity (AID 2283030); settings: primary human endothelial cells (HUVEC); actives raise or lower the signal
Outline: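 Primary human umbilical vein endothelial cells were exposed to chemical for 24 h before cell-surface uPAR was quantified by ELISA. Activity was fitted bidirectionally against the DMSO negative control baseline.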

[2] = read-out: Vascular endothelial growth factor receptor 2 (Homo sapiens) (UniProt P35968); test: BSK_4H_VEGFRII: BioMAP Diversity Plus: 4H Assay for Vascular endothelial growth factor receptor 2 (VEGFR2) Biomarker Activity (AID 2283031); settings: primary human endothelial cells (HUVEC); actives raise or lower the signal;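 for AC50: cell-surface VEGFR2 protein level quantified by ELISA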
Outline: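 Primary human umbilical vein endothelial cells in the BioMAP 4H system were dosed with test chemical, and 24 h later VEGFRII was measured by ELISA. Activity was fitted bidirectionally against DMSO as negative control and baseline.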

[3] = read-out: Human Leukocyte Antigen - DR isotype (HLADR), HLA-DRA (gene 3122); test: BSK_BE3C_HLADR: BioMAP Diversity Plus: BE3C Assay for Human Leukocyte Antigen - DR isotype (HLADR) Biomarker Activity (AID 2283032); settings: primary human bronchial epithelial cells; actives raise or lower the signal
Outline: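 Human primary bronchial epithelial cells in the BE3C system were exposed to chemicals for 24 h, after which HLA-DR levels were quantified by ELISA. Activity was fitted bidirectionally, gain or loss of signal, against DMSO as negative control and baseline.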

[4] = read-out: Vascular cell adhesion molecule 1 (VCAM1), VCAM1 (gene 7412); test: BSK_4H_VCAM1: BioMAP Diversity Plus: 4H Assay for Vascular cell adhesion molecule 1 (VCAM1) Biomarker Activity (AID 2283033); settings: primary human endothelial cells (HUVEC); actives raise or lower the signal
Outline: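 Primary human umbilical vein endothelial cells were exposed to chemicals for 24 h, after which VCAM-1 was quantified by ELISA. Responses were fitted bidirectionally against DMSO as negative control and activity baseline.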

[5] = read-out: Interferon-gamma inducible Protein 10 (IP10), CXCL10 (gene 3627); test: BSK_BE3C_IP10: BioMAP Diversity Plus: BE3C Assay for Interferon-gamma inducible Protein 10 (IP10) Biomarker Activity (AID 2283034); settings: primary human bronchial epithelial cells; actives raise or lower the signal
Outline: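 Human primary bronchial epithelial cells were exposed to chemicals for 24 hours, after which IP-10 levels were measured by ELISA. Data were fitted bidirectionally against DMSO, which served as the negative control and activity baseline.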

[6] = read-out: Plasminogen activator inhibitor-1 (PAI1), SERPINE1 (gene 5054); test: BSK_BE3C_PAI1: BioMAP Diversity Plus: BE3C Assay for Plasminogen activator inhibitor-1 (PAI1) Biomarker Activity (AID 2283037); settings: primary human bronchial epithelial cells; actives raise or lower the signal
Outline: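 Human primary bronchial epithelial cells were exposed to chemical for 24 h, then PAI-1 was quantified by ELISA. Activity was fitted bidirectionally relative to the DMSO negative control baseline.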

[7] = read-out: urokinase plasminogen activator (uPA), PLAU (gene 5328); test: BSK_BE3C_uPA: BioMAP Diversity Plus: BE3C Assay for urokinase plasminogen activator (uPA) Biomarker Activity (AID 2283038); settings: primary human bronchial epithelial cells; actives raise or lower the signal
Outline: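 Human primary bronchial epithelial cells were exposed to chemical for 24 h, then uPA levels were measured by ELISA. Responses were fitted bidirectionally against DMSO as negative control and baseline. Parallel SRB staining of total protein gauged overt cytotoxicity.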

[8] = read-out: Urokinase-type plasminogen activator receptor (uPAR), PLAUR (gene 5329); test: BSK_BE3C_uPAR: BioMAP Diversity Plus: BE3C Assay for Urokinase-type plasminogen activator receptor (uPAR) Biomarker Activity (AID 2283039); settings: primary human bronchial epithelial cells; actives raise or lower the signal
Outline: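 Primary human bronchial epithelial cells were dosed with chemical and harvested 24 h later; uPAR was quantified by ELISA. Activity was fitted bidirectionally against DMSO as negative control and baseline.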

[9] = read-out: Interleukin-6 (IL6), IL6 (gene 3569); test: BSK_CASM3C_IL6: BioMAP Diversity Plus: CASM3C Assay for Interleukin-6 (IL6) Biomarker Activity for (AID 2283040); settings: primary human coronary artery smooth muscle cells; actives raise or lower the signal
[10] = read-out: Tissue plasminogen activator (tPA), PLAT (gene 5327); test: BSK_BE3C_tPA: BioMAP Diversity Plus: BE3C Assay for Tissue plasminogen activator (tPA) Biomarker Activity (AID 2283041); settings: primary human bronchial epithelial cells; actives raise or lower the signal
Outline: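 Human primary bronchial epithelial cells were dosed with chemical and tPA biomarker levels measured by ELISA 24 hours later. Activity was fitted bidirectionally against DMSO as negative control and baseline.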

[11] = read-out: Interleukin-8 (IL8), CXCL8 (gene 3576); test: BSK_CASM3C_IL8: BioMAP Diversity Plus: CASM3C Assay for Interleukin-8 (IL8) Biomarker Activity (AID 2283042); settings: primary human coronary artery smooth muscle cells; actives raise or lower the signal;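 note: IL-8 protein level quantified by ELISA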
[12] = read-out: Human Leukocyte Antigen - DR isotype (HLADR), HLA-DRA (gene 3122); test: BSK_CASM3C_HLADR: BioMAP Diversity Plus: CASM3C Assay for Human Leukocyte Antigen - DR isotype (HLADR) Biomarker Activity (AID 2283043); settings: primary human coronary artery smooth muscle cells; actives raise or lower the signal;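 note: cell-surface HLA-DR protein level quantified by ELISA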
[13] = read-out: Macrophage colony-stimulating factor (MCSF), CSF1 (gene 1435); test: BSK_CASM3C_MCSF: BioMAP Diversity Plus: CASM3C Assay for Macrophage colony-stimulating factor (MCSF) Biomarker Activity (AID 2283044); settings: primary human coronary artery smooth muscle cells; actives raise or lower the signal;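 note: M-CSF protein amount quantified by ELISA after 24 h exposure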
[14] = read-out: Low-density lipoprotein receptor (LDLR), LDLR (gene 3949); test: BSK_CASM3C_LDLR: BioMAP Diversity Plus: CASM3C Assay for Low-density lipoprotein receptor (LDLR) Biomarker Activity (AID 2283045); settings: primary human coronary artery smooth muscle cells; actives raise or lower the signal;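 note: LDLR protein level on the cell surface quantified by ELISA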
[15] = read-out: Monocyte Chemoattractant Protein-1 (MCP1), CCL2 (gene 6347); test: BSK_CASM3C_MCP1: BioMAP Diversity Plus: CASM3C Assay for Monocyte Chemoattractant Protein-1 (MCP1) Biomarker Activity (AID 2283046); settings: primary human coronary artery smooth muscle cells; actives raise or lower the signal;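 note: MCP-1 level quantified by ELISA 24 h after dosing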
[16] = BSK_CASM3C_Proliferation: Cell Proliferation Assessment in the BioMAP Diversity Plus: CASM3C Assay (AID 2283047); settings: primary human coronary artery smooth muscle cells;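 note: sulforhodamine B total protein stain as relative cell number at 560 nm; sub-confluent cells exposed 48 h before staining; fitted both ways against DMSO so gain or loss of cell number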
[17] = read-out: Monokine induced gamma interferon (MIG), CXCL9 (gene 4283); test: BSK_CASM3C_MIG: BioMAP Diversity Plus: CASM3C Assay for Monokine induced gamma interferon (MIG) Biomarker Activity (AID 2283048); settings: primary human coronary artery smooth muscle cells; actives raise or lower the signal
[18] = read-out: serum amyloid A (SAA), SAA1 (gene 6288); test: BSK_CASM3C_SAA: BioMAP Diversity Plus: CASM3C Assay for serum amyloid A (SAA) Biomarker Activity (AID 2283049); settings: primary human coronary artery smooth muscle cells; actives raise or lower the signal;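 note: SAA protein level quantified by ELISA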
[19] = read-out: Monokine induced gamma interferon (MIG), CXCL9 (gene 4283); test: BSK_BE3C_MIG: BioMAP Diversity Plus: BE3C Assay for Monokine induced gamma interferon (MIG) Biomarker Activity (AID 2283035); settings: primary human bronchial epithelial cells; actives raise or lower the signal;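 note: MIG protein measured by ELISA in BE3C cultures after 24 h of dosing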
Outline: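 ELISA read-out of MIG in human lung bronchial epithelial primary cultures, 24 h post-dosing. Bidirectional curve fit vs DMSO baseline.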

[20] = read-out: Transforming growth factor beta 1 (TGFb1), TGFB1 (gene 7040); test: BSK_BE3C_TGFb1: BioMAP Diversity Plus: BE3C Assay for Transforming growth factor beta 1 (TGFb1) Biomarker Activity (AID 2283036); settings: primary human bronchial epithelial cells; actives raise or lower the signal
Outline: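 Human primary bronchial epithelial cells (BE3C system) were dosed with chemical and TGF-b1 levels measured by ELISA at 24 h. Activity was fitted bidirectionally relative to DMSO negative control as baseline.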

Measured: AC50

C=CC(=O)OCC(F)(F)C(F)(F)C(F)(F)C(F)(F)COC(=O)C=C
active: [1] 57.8 µM and 55.1 µM | [2] 9.64 µM | [3] 40.4 µM and 42.4 µM | [4] 25.5 µM and 24 µM | [5] 45.1 µM and 45.8 µM | [7] 8.4 µM and 8.81 µM | [8] 21.5 µM | [9] 7.96 µM | [10] 8.82 µM | [12] 17.8 µM | [13] 34.9 µM and 30 µM | [14] 12.2 µM | [15] 45.8 µM and 44 µM | [16] 18.9 µM and 31.4 µM | [17] 28.6 µM and 31 µM | [18] 22.9 µM and 16.1 µM
inactive: [2] | [6] | [8] | [9] | [10] | [11] | [12] | [14]

CCCCNc1ccccc1
inactive: [1] | [2] | [3] | [4] | [5] | [19] | [20] | [6] | [7] | [8] | [9] | [10] | [11] | [12] | [13] | [14] | [15] | [16] | [17] | [18]
